Composite z-score and z-score data for 17 molecules are collected here from PubChem BioAssay.

Assay [1] concerns XIP peptide (Xip251-270) binding. Put plainly: small-molecule binders of XIP peptide, primary screen, biochemical, small-molecule microarray, fluorescence 635/667 nm, 0.1 µg/mL protein (AID 1182). As to conditions: fluorescent protein binding, 635 nm, higher = more signal, called active from +8 up or from −8 down.
The next assay relates to XIP peptide (Xip251-270). Nature of the assay: small-molecule binders of XIP peptide, primary screen, biochemical, small-molecule microarray, fluorescence 635/667 nm, 0.5 µg/mL protein (AID 1183). As to conditions: small-molecule microarray binding, fluorescence 635 nm; higher = more signal.
Assay [2] is described as follows: Plasmodium falciparum growth inhibition, primary screen, strain 3D7, DAPI fluorescence, 100 nL (AID 1184).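 Note: parasites grown inside human red blood cells in medium with human serum.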 Particulars: P. falciparum 3D7 growth, 3 d, higher = more signal.
Assay [3] concerns the target Homeobox protein Hox-A13 (Mus musculus) (UniProt Q62424). Put plainly: inhibitors of HoxA13-DNA binding, primary screen, biochemical, fluorescence polarization, labeled oligonucleotide (AID 1185). As to conditions: 15 min, higher = more signal, called active from +8 up or from −8 down. In general terms: In fluorescence polarisation assays a small probe gives low polarisation when free and higher when bound to something large.

The nature of assay [4]: inhibitors of hydroxyurea-induced Chk1 phosphorylation, primary screen, imaging, HeLa, phospho-Chk1 antibody, percent positive cells (AID 1186). As to conditions: hydroxyurea-induced phospho-Chk1 immunofluorescence imaging, higher = more signal.
Assay [5] in a line: inhibitors of hydroxyurea-induced Chk1 phosphorylation, primary screen, imaging, HeLa, phospho-Chk1 nuclear intensity (AID 1187). Particulars: hydroxyurea-induced phospho-Chk1 immunofluorescence imaging, higher = more signal.

Molecules are shown by their SMILES. Active and inactive are the calls of the source. Unless noted, the rule behind the calls is not given here.

Chain of Homeobox protein Hox-A13 (Mus musculus) (Q62424 whole entry, looked up): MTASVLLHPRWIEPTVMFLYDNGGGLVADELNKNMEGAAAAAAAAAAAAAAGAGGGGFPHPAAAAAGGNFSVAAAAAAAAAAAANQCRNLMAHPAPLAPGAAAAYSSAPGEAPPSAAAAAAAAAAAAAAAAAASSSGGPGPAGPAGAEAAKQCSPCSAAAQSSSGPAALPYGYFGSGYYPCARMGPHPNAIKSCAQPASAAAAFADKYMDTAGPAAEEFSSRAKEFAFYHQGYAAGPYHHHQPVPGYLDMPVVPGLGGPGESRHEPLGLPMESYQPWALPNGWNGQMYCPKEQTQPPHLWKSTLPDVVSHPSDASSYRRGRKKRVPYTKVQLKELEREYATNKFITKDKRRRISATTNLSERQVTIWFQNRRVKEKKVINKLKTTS

Regarding `C[C@]12C(=O)N(CCCCCCO)[C@@H]3C(=O)N(c4ccc(Cl)cc4)CC=CC31O[C@@H]1/C=C\CCCOC(=O)C12` (some centres not stated), the composite z-score in assay [1] was -0.295 (inactive); with XIP peptide (Xip251-270), -0.0821. The z-score in assay [2] was -0.692; in assay [3], -4.68 (inactive); in assay [4] it was -0.659 (inactive); in assay [5] it was 0.264 (inactive).

Turning to `COC(=O)[C@]1(CCS(=O)(=O)c2ccccc2)N=C(c2ccc(OCCCO)cc2)O[C@@H]1c1ccccc1CN=[N+]=[N-]`, the composite z-score in assay [1] is 0.867 (inactive); in the assay on XIP peptide (Xip251-270), 0.769. For the same molecule, the z-score was -2.2 in assay [2], -0.936 (inactive) in assay [3], -0.375 (inactive) in assay [4] and -0.574 (inactive) in assay [5].

Consider `[N-]=[N+]=Nc1ccccc1[C@@H]1OC(c2ccc(OCCCO)cc2)=N[C@]1(CCS(=O)(=O)c1ccccc1)C(=O)NCCN1CCOCC1`, for which the composite z-score is 0.691 (inactive) in assay [1] and 0.433 in the assay with XIP peptide (Xip251-270). Besides, the z-score in assay [2] is -2.67; in assay [3], -3.85 (inactive); in assay [4] it was 0.147 (inactive); in assay [5], 0.222 (inactive).

For the molecule `CCOC(=O)C[C@H]1[C@H](OC(=O)Cc2ccc3c(c2)OCO3)[C@@H](NC(=O)Cc2ccc(OC)cc2)c2cc(OCCCO)ccc2N1C(=O)c1ccccc1`, the composite z-score in assay [1] is 1.08 (inactive); in the assay on XIP peptide (Xip251-270) it was -0.0883. Moreover, the z-score in assay [2] is -0.382; in assay [3], -2.51 (inactive); in assay [4] it was -0.543 (inactive); in assay [5], -0.165 (inactive).

On to `C=CCN1C(=O)[C@@]2(CCC(=O)OC(C)(C)C)N=C(c3ccc(OCCCO)cc3)O[C@H]2c2ccccc21`, for which the composite z-score in assay [1] is 0.841 (inactive); in the assay on XIP peptide (Xip251-270), 0.473. In addition, the z-score is -1.95 in assay [2], -0.861 (inactive) in assay [3], -0.239 (inactive) in assay [4] and -0.351 (inactive) in assay [5].

As for `CCOC(=O)[C@@H]1[C@@H]2C(=O)N(CC)C(=O)[C@@H]2C[C@@H]1Sc1ccccc1`, the composite z-score in assay [1] was -0.266 (inactive); in the assay with XIP peptide (Xip251-270), 0.313. Also, the z-score in assay [2] was -0.555; in assay [3] it was -4.73 (inactive); in assay [4], 0.899 (inactive); in assay [5], 0.647 (inactive).

As for `COC(=O)[C@@]1(Cc2ccc(OC)cc2)[C@H]2c3cc(C(=O)N(C)C)n(Cc4nc5ccccc5[nH]4)c3C[C@H]2CN1C(=O)c1ccccc1`, the composite z-score in assay [1] is 0.469 (inactive); in the assay on XIP peptide (Xip251-270) it was 0.599. Also, the z-score in assay [2] was -1.17; in assay [3], -3.08 (inactive); in assay [4] it was 0.399 (inactive); in assay [5], 0.0842 (inactive).

Take `O=C1NCC(=O)N2[C@@H]1C[C@@H](C(=O)O)[C@H]2c1ccc(O)cc1`: the values for the composite z-score (in assay [1]; in the assay with XIP peptide (Xip251-270)) were 1.26 (inactive) and 0.665, respectively. The z-score in assay [2] was 0.489; in assay [3] it was -1.91 (inactive); in assay [4] it was 0.0155 (inactive); in assay [5], 0.0565 (inactive).

Regarding `COc1ccc(CCNC(=O)[C@@]2(Sc3ccc(C)cc3)CC(=O)N(Cc3cc(C(F)(F)F)cc(C(F)(F)F)c3)[C@@H]2c2ccc(CO)cc2I)cc1`, the results for the composite z-score (in assay [1]; in the assay with XIP peptide (Xip251-270)) were 0.439 (inactive) and 0.858, respectively. The z-score in assay [2] was 0.725; in assay [3], -2.57 (inactive); in assay [4], 0.261 (inactive); in assay [5] it was 0.688 (inactive).

As to `C=C(C(=O)CC[C@H](OC(C)=O)c1cccc(OCCO)c1)C(C)C`, the composite z-score was -0.252 (inactive) in assay [1] and 0.565 in the assay on XIP peptide (Xip251-270). Besides, the z-score was -1.96 in assay [2], -4.74 (inactive) in assay [3], 0.885 (inactive) in assay [4] and 0.41 (inactive) in assay [5].

With `CC(C)(C)OC(=O)CC[C@]1(C(=O)O)N=C(c2ccc(OCCCO)cc2)O[C@H]1c1ccccc1`, the composite z-score is -0.0164 (inactive) in assay [1] and 0.543 in the assay on XIP peptide (Xip251-270). Also, the z-score in assay [2] was -1.62; in assay [3] it was -3.48 (inactive); in assay [4], -0.388 (inactive); in assay [5], -0.243 (inactive).

Turning to `COc1ccc(C(O)C2C=CC3C(=O)N(C)C(=O)C3N2N2CCCCC2)cc1` (configuration not stated), the values for the composite z-score (in assay [1]; in the assay on XIP peptide (Xip251-270)) were 0.568 (inactive) and 0.37, respectively. The z-score in assay [2] is -0.0513; in assay [3] it was -4.16 (inactive); in assay [4] it was -1.52 (inactive); in assay [5] it was -1.31 (inactive).

Turning to `O=C1NC(=O)C2C1C=CC(C(O)c1c(F)cccc1Cl)N2Nc1ccccn1` (configuration not stated), the composite z-score in assay [1] was 0.49 (inactive); in the assay on XIP peptide (Xip251-270), 0.833. Besides, the z-score in assay [2] was -0.362; in assay [3], -2.19 (inactive); in assay [4], 0.578 (inactive); in assay [5], 0.135 (inactive).

For the molecule `C=CC[C@H](OC(=O)Nc1ccc(OC)cc1)c1ccc(O)c2ccccc12`, the composite z-score in assay [1] is -0.104 (inactive); in the assay on XIP peptide (Xip251-270), 0.616. For the same molecule, the z-score was -1.36 in assay [2], -0.0657 (inactive) in assay [3], 0.936 (inactive) in assay [4] and 0.821 (inactive) in assay [5].

For `C[n+]1ccc(CCCO)cc1`, the composite z-score in assay [1] is 0.955 (inactive); in the assay on XIP peptide (Xip251-270), 1.02. For the same molecule, the z-score in assay [2] is -1.21; in assay [3], -2.17 (inactive); in assay [4] it was -0.0124 (inactive); in assay [5], 0.102 (inactive).

For `COc1ccc([Si](C)(C)[C@@H]2[C@@H](CCO)O[C@]3(C(=O)N(Cc4cccc(N5C(=O)c6ccccc6Oc6ccccc65)c4)c4ccccc43)[C@H]2C)cc1`, the composite z-score in assay [1] was 0.872 (inactive); with XIP peptide (Xip251-270) it was 0.41. The z-score was -2.47 in assay [2], -1.49 (inactive) in assay [3], -0.665 (inactive) in assay [4] and -0.278 (inactive) in assay [5].

As for `CN1C(=O)C2C(C1=O)C1C=C(c3ccc(CO)cc3)C2C(c2cccs2)N1Cc1cccc(OC(F)(F)F)c1` (configuration not stated), the composite z-score was 0.94 (inactive) in assay [1] and 0.591 in the assay on XIP peptide (Xip251-270). The z-score was -3.19 in assay [2], -8.09 (active) in assay [3], -0.384 (inactive) in assay [4] and -0.0226 (inactive) in assay [5].
